Data published in PMC5540273 (PLoS ONE, 2017).

Assays:
Conditions in all cases: concentration: 1 μM, replicates: in singlicate; n = 1
[1] = system: TYK2(JH2domain-pseudokinase)
TYRO3 = system: TYRO3
ULK1 = system: ULK1
ULK2 = system: ULK2
ULK3 = system: ULK3
VEGFR2 = system: T1, VEGFR2
T1 construct: gene KDR

VPS34 = system: T2, VPS34
T2 construct: gene PIK3C3

VRK2 = system: VRK2
WEE1 = system: WEE1
WEE2 = system: WEE2
WNK1 = system: WNK1
WNK2 = system: WNK2
WNK3 = system: WNK3
WNK4 = system: WNK4
YANK1 = system: T3, YANK1
T3 construct: gene STK32A

YANK2 = system: T4, YANK2
T4 construct: gene STK32B

YANK3 = system: T5, YANK3
T5 construct: gene STK32C

YES = system: T6, YES
T6 construct: gene YES1

YSK1 = system: T7, YSK1
T7 construct: gene STK25

YSK4 = system: T8, YSK4
T8 construct: gene MAP3K19
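Note: KINOMEscan kinase panel screen.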

| SMILES | %Inh [1] [%] | %Inh (TYRO3) [%] | %Inh (ULK1) [%] | %Inh (ULK2) [%] | %Inh (ULK3) [%] | %Inh (VEGFR2) [%] | %Inh (VPS34) [%] | %Inh (VRK2) [%] | %Inh (WEE1) [%] | %Inh (WEE2) [%] | %Inh (WNK1) [%] | %Inh (WNK2) [%] | %Inh (WNK3) [%] | %Inh (WNK4) [%] | %Inh (YANK1) [%] | %Inh (YANK2) [%] | %Inh (YANK3) [%] | %Inh (YES) [%] | %Inh (YSK1) [%] | %Inh (YSK4) [%] |
| --- | --- | --- | --- | --- | --- | --- | --- | --- | --- | --- | --- | --- | --- | --- | --- | --- | --- | --- | --- | --- |
| Cc1ccc(F)c(C(=O)Nc2cccc(-c3nn4ccccc4c3-c3ccnc(Nc4cccc(F)c4)n3)c2)c1F [GSK361061] | 0 | 86 | 100 | 0 | 11 | 42 | 7 | 0 | 22 | 11 | 0 | 6 | 3 | 0 | 6 | 47 | 6 | 95.3 | 0 | 0 |
| COc1cc(Nc2nccc(-c3c(-c4cccc(NC(=O)c5c(F)cccc5F)c4)nn4ncccc34)n2)cc(OC)c1OC [GSK327238] | 0 | 100 | 14 | 0 | 30 | 96.1 | 11 | 11 | 10 | 5 | 1 | 0 | 0 | 0 | 50 | 89 | 56 | 100 | 56 | 7 |
| CSc1cccc2c(-c3ccncn3)c(-c3ccc(F)cc3)nn12 [GW514786] | 24 | 0 | 0 | 0 | 3 | 0 | 14 | 23 | 6 | 1 | 0 | 1 | 22 | 24 | 23 | 24 | 2 | 4 | 0 | 0 |
| COc1cc2c(cc1OCCN1CCNCC1)ncc1c3ccc(C#N)cc3[nH]c21 | 15 | 0 | 91.9 | 99.8 | 47 | 49 | 0 | 15 | 0 | 0 | 12 | 41 | 7 | 9 | 5 | 0 | 0 | 0 | 1 | 87 |
| O=C(Nc1cccc(-c2nn3ccccc3c2-c2ccnc(Nc3cccc(C(F)(F)F)c3)n2)c1)c1c(F)cccc1F [GSK292658] | 0 | 67 | 31 | 9 | 5 | 8 | 0 | 0 | 0 | 0 | 5 | 15 | 0 | 27 | 12 | 7 | 23 | 95.2 | 0 | 0 |
| C[C@@H](Oc1cc(-n2cnc3cc(-c4ccnc(NCCS(C)(=O)=O)c4)ccc32)sc1C(N)=O)c1ccccc1Cl [GSK907232] | 0 | 4 | 25 | 0 | 14 | 28 | 60 | 0 | 43 | 25 | 37 | 80 | 88 | 37 | 6 | 0 | 32 | 47 | 14 | 96.7 |
| COc1cc(Nc2nccc(N3CCC(NC(=O)Nc4cccc(C(C)=O)c4)C3)n2)cc(OC)c1OC (stereo not shown) [GSK1379753] | 19 | 0 | 18 | 0 | 78 | 0 | 0 | 0 | 6 | 0 | 0 | 65 | 59 | 41 | 14 | 0 | 0 | 12 | 2 | 75 |
| COc1cccc(-c2ccc3c(NC(=O)C4CC4)n[nH]c3n2)c1 [SB-710903] | 64 | 0 | 0 | 0 | 9 | 0 | 0 | 66 | 14 | 15 | 45 | 57 | 66 | 87 | 0 | 2 | 0 | 13 | 0 | 92.3 |
